According to PubChem BioAssay AID743291 (Broad Institute, 2014):
Results with a measured potency or affinity are listed apart.

molecular target: Caspase-3 (Homo sapiens) (UniProt P42574); test: caspase-3 enzyme inhibitors, selectivity check, dose response, selectivity assay for caspase-6 allosteric inhibitor project, biochemical, fluorescence, cherry-picked samples (AID 743291); details: Recombinant caspase-3, Z-DEVD-R110 cleavage fluorescence; series mostly up to 35 µM; activity change, negative = inhibition: at the top concentration
Sequence (P42574 whole entry, looked up): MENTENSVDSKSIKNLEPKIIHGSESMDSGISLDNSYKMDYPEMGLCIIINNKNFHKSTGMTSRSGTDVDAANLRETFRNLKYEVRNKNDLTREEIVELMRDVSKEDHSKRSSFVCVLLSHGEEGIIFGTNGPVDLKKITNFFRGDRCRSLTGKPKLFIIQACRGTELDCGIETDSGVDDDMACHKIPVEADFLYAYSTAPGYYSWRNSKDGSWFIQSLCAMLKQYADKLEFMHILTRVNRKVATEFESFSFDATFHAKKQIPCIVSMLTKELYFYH

Activity change, negative = inhibition, inactive:
Cc1c(CCC(=O)O)c(=O)oc2c(C)c(OCc3ccccc3Cl)ccc12 0.576%
COc1ccccc1NC(=O)COC(=O)c1ccc([N+](=O)[O-])s1 -44.9%
O=C(Nc1ccc(S(=O)(=O)Nc2cnc3ccccc3n2)cc1)c1ccc(Cl)c([N+](=O)[O-])c1 2.61%
Nc1ccc(Nc2ccccc2)c(S(=O)(=O)O)c1 1.55%
Cc1ccc(C)c(NC(=O)CN(C)C(=O)c2cccc(-n3cccc3)c2)c1 -1.83%
Oc1cc(NCCN2CCOCC2)cc2cccnc12 7%
COc1cc(NC(C)CCCNC(C)C)c2ncccc2c1OC (stereo not drawn) -15.3%
CCOC(=O)[C@H](Cc1c[nH]c2ccccc12)NC(=O)CN=[N+]=[N-] 1.19%
Cc1cccc(NC(=O)CNC(=O)c2cccc(-n3cccc3)c2)c1C -9.13%
COc1ccc(OC)c(Nc2cc3ccccc3c(=O)[nH]2)c1 -0.092%
Nc1cc2c(cc1Br)[nH]c(=O)c1ccccc12 -47%
O=c1[nH]c(Nc2ccc(F)cc2)cc2ccccc12 -1.07%
COc1ccc(C(=O)OCC(=O)Nc2ncc([N+](=O)[O-])s2)cc1OC -5.7%
COCCN(C(=O)COC(=O)c1cc2c(s1)CCC2)c1c(N)n(Cc2ccccc2)c(=O)[nH]c1=O -1.05%
O=c1cc2c(=O)oc3cc(O)c(O)oc3c2c(O)c1O 1.36%
C/C(CC(=O)N1CCCC1)=N\NC(=O)c1cc2ccccc2cc1O 0.574%
CCCCN(C(=O)c1cccc(-n2cccc2)c1)c1c(N)n(CCC)c(=O)[nH]c1=O -0.777%
Nc1cc2nn(-c3ccccc3)nc2cc1Cl -1.99%
CCCCNC(=O)c1nc(C2CCNCC2)oc1-c1cccc(C(F)(F)F)c1 6.13%
NS(=O)(=O)c1ccc(NC(=O)COC(=O)c2ccc([N+](=O)[O-])s2)cc1 -0.1%
CCOc1c(O)ccc(/C=C2\SC(=S)NC2=O)c1[N+](=O)[O-] -3.04%
CN(CC(=O)Nc1c(Cl)cccc1Cl)C(=O)c1cccc(-n2cccc2)c1 4.11%
O=C(COC(=O)c1ccc([N+](=O)[O-])s1)Nc1cccc(S(=O)(=O)NC2=NCCCCC2)c1 3.37%
Cc1cc(C=O)c(C)n1-c1cc(C(=O)O)cc(C(=O)O)c1 -0.391%
O=C1NC(=O)C(=Cc2ccccc2[N+](=O)[O-])S1 1.62%
Cc1[nH]nc(S(=O)CC(=O)O)c1[N+](=O)[O-] (stereo not drawn) -3.2%
O=C(c1cccc(-n2cccc2)c1)N1CCN(S(=O)(=O)c2ccccc2)CC1 -1.52%
O=C(COC(=O)c1ccccc1)Nc1ncc([N+](=O)[O-])s1 2.71%
O=C(COC(=O)c1ccc([N+](=O)[O-])s1)Nc1ccc(F)cc1 -0.773%
O=S(=O)(O)c1cc(O)c2cc(Nc3ccccc3)ccc2c1 1.26%
O=P(c1ccccc1)(c1ccccc1)c1cc(S(=O)(=O)O)ccc1O 0.416%
O=C1CN(C(=O)COC(=O)c2ccc([N+](=O)[O-])s2)c2ccccc2N1 3.76%
O=c1c(O)cccc2cc(O)c(O)c(O)c12 -2.98%
Cc1c(NC(=O)C(C)OC(=O)c2ccc([N+](=O)[O-])s2)c(=O)n(-c2ccccc2)n1C (stereo not drawn) -0.097%
Cc1ccc(S(=O)c2ccc([N+](=O)[O-])c3nonc23)cc1 (stereo not drawn) -3.48%
CNS(=O)(=O)c1cccc(C(=O)OCC(=O)N2c3ccccc3NC(=O)C2(C)C)c1 -1.94%
[O-][n+]1onc2c1CCc1c-2nn(-c2ccccc2Cl)[n+]1[O-] -3.66%
COc1cc(-c2ccc(Nc3ccccc3C(=O)O)c(OC)c2)ccc1Nc1ccccc1C(=O)O -0.885%
